Laboratory results taken from PubChem BioAssay (EPA / NIEHS).
Results filed as inconclusive are left out. The source made the active and inactive calls. The calls were made as follows, unless noted: active = hit-call score of the fitted dose curve at least 0.9, where 1 is the maximum; inconclusive = response in the unintended direction; inactive = score below 0.9.

read-out: Intercellular Adhesion Molecule 1 (ICAM1), ICAM1 (gene 3383); assay: BSK_3C_ICAM1: BioMAP Diversity Plus: 3C Assay for Intercellular Adhesion Molecule 1 (ICAM1) Biomarker Activity (AID 2283003; active = hit-call score of the fitted dose curve at least 0.9, where 1 is the maximum; inactive = score below 0.9); settings: primary human endothelial cells (HUVEC); actives raise or lower the signal
In short: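 HUVEC primary cells stimulated under 3C conditions; ICAM1 measured by ELISA 24 h after compound dosing. Curves fitted bidirectionally against the DMSO baseline. Overt cytotoxicity checked by SRB staining of parallel cultures.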

outcome, inactive:
IC(I)I
O=CN1CCOCC1
COc1ccc(OC)c(N=Nc2c(O)ccc3ccccc23)c1
COc1cc(Cl)c(OC)cc1N
C=C(C)C(=O)OCCOCCOCCOCCOC(=O)C(=C)C
O=C1OC2(c3ccccc31)c1ccc(O)c(Br)c1Oc1c2ccc(O)c1Br
CN(C)C(=S)SC(=S)N(C)C

AC50, active:
CCCCCC(C=O)=Cc1ccccc1 30.9 µM
c1ccc(CCc2ccccc2)cc1 30.9 µM
CCCCN(CCCC)C(=O)N(CCCC)CCCC 10.7 µM
CCC(C)c1cc([N+](=O)[O-])cc([N+](=O)[O-])c1OC(=O)OC(C)C (configuration not stated) 29.1 µM
c1ccc(Oc2ccccc2)cc1 32.2 µM

molecular target: human Retinoic Acid Receptor beta (RARb), RARB (gene 5915) (UniProt P10826); assay: ATG_RARb_TRANS: Attagene TRANS-FACTORIAL HepG2 Assay for human Retinoic Acid Receptor beta (AID 2283004); settings: not given
In short: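 Induction of reporter mRNA from a chimeric RARb-Gal4 construct was measured by RT-PCR, FAM labelling, HpaI digestion and capillary electrophoresis. Measurements followed 24 h compound treatment of transiently transfected human HepG2 liver cells, with DMSO as baseline.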

human Retinoic Acid Receptor beta (RARb), RARB (gene 5915), sequence (P10826 whole entry, looked up, the tested form may be a part): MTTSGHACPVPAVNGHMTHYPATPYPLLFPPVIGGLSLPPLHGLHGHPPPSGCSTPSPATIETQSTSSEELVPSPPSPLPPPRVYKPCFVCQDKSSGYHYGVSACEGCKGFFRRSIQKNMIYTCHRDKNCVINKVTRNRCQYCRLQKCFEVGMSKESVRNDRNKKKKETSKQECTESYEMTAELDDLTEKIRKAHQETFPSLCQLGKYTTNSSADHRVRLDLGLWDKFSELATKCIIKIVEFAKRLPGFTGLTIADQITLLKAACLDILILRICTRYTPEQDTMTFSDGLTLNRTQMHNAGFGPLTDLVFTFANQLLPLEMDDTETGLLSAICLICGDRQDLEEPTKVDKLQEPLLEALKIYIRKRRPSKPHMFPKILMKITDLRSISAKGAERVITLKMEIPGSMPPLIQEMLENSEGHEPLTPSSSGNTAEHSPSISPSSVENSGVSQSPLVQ

outcome, inactive:
Cc1ncc([N+](=O)[O-])n1CCO
Nc1ccc(N)c2c1C(=O)c1ccccc1C2=O
IC(I)I
O=C1OC(=O)c2c(Cl)c(Cl)c(Cl)c(Cl)c21
COc1ccc(OC)c(N=Nc2c(O)ccc3ccccc23)c1
CCCCCCCCCCCCCC(=O)OCC(O)CO (configuration not stated)
NC(=S)NNC(N)=S
O=C(O)c1ccc(O)cc1
CCCCC(CC)COC(C)=O (configuration not stated)
CCCCCCC(O)CCCCCCCCCCC(=O)O (configuration not stated)
CCC(C)c1cc([N+](=O)[O-])cc([N+](=O)[O-])c1OC(=O)OC(C)C (configuration not stated)
COc1cc(Cl)c(OC)cc1N
CCc1cc(Cc2cc(CC)cc(C(C)(C)C)c2O)c(O)c(C(C)(C)C)c1
C[Si]1(C)O[Si](C)(C)O[Si](C)(C)O1
Nc1ccc2cc(S(=O)(=O)O)cc(O)c2c1N=Nc1ccccc1C(F)(F)F
COC(C)(C)CCO
CCCCCCCC/C=C\CCCCCCCC(=O)OCC
NCCNc1cccc2ccccc12
c1ccc(Oc2ccccc2)cc1
Cc1ccc(S(=O)(=O)Oc2ccc(N=Nc3ccc(-c4ccc(N=Nc5c(O)ccc6cc(S(=O)(=O)O)cc(S(=O)(=O)O)c56)c(C)c4)cc3C)cc2)cc1

molecular target: Retinoic acid receptor alpha (Homo sapiens) (UniProt P10276); assay: ATG_RARa_TRANS: Attagene TRANS-FACTORIAL HepG2 Assay for human Retinoic Acid Receptor alpha (RARa) (AID 2283005); settings: not given;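 as to AC50: potency for increased reporter signal meaning RARa activation over DMSO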
In short: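 Reporter transcripts, measured by RT-PCR with fluorescent labeling and capillary electrophoresis after 24 h dosing, reflect activity of an exogenous human RARa–GAL4 fusion in transiently transfected HepG2. Fitted for increase relative to DMSO.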

Retinoic acid receptor alpha (Homo sapiens), sequence (P10276 whole entry, looked up, the tested form may be a part): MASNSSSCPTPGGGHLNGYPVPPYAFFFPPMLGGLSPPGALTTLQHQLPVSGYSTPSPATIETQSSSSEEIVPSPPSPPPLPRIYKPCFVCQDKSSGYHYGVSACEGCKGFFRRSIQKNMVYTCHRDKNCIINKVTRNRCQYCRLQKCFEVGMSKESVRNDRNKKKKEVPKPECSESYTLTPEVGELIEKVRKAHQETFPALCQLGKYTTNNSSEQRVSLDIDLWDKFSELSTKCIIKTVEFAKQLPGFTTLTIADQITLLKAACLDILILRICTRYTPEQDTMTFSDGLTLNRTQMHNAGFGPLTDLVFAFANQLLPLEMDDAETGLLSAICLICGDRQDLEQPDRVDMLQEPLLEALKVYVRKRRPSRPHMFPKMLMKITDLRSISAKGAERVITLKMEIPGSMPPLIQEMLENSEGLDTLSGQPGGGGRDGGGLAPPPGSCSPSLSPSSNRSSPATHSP

outcome, inactive:
IC(I)I
CCCCCCCCCCCCCC(=O)OCC(O)CO (configuration not stated)
NC(=S)NNC(N)=S
CN(C)c1ccncc1
O=C(O)c1ccc(O)cc1
C[C@H]1O[C@@H](O[C@H]2[C@@H](O)C[C@H](O[C@H]3[C@@H](O)C[C@H](O[C@H]4CC[C@@]5(C)[C@H](CC[C@@H]6[C@@H]5C[C@@H](O)[C@]5(C)[C@@H](C7=CC(=O)OC7)CC[C@]65O)C4)O[C@@H]3C)O[C@@H]2C)C[C@H](O)[C@@H]1O
CCCCC(CC)COC(C)=O (configuration not stated)
CCCCCCC(O)CCCCCCCCCCC(=O)O (configuration not stated)
CCC(C)c1cc([N+](=O)[O-])cc([N+](=O)[O-])c1OC(=O)OC(C)C (configuration not stated)
COc1cc(Cl)c(OC)cc1N
C[Si]1(C)O[Si](C)(C)O[Si](C)(C)O1
C/C=C(\C)C(=O)OCCc1ccccc1
O=C1OC2(c3ccccc31)c1ccc(O)c(Br)c1Oc1c2ccc(O)c1Br
OCc1ccc(Cl)cc1Cl
Nc1ccc2cc(S(=O)(=O)O)cc(O)c2c1N=Nc1ccccc1C(F)(F)F
C=Cc1ccncc1
CCCCCCCC(=O)OCC(O)CO (configuration not stated)
NCCNc1cccc2ccccc12
CCCCCCCCCCCCS(=O)(=O)Cl

AC50, active:
CCc1cc(Cc2cc(CC)cc(C(C)(C)C)c2O)c(O)c(C(C)(C)C)c1 8.99 µM
